Among the test systems are NCI-H23 lung; NCI-H226 lung; NCI-H322M lung; HOP-62 NSCLC; NCI-H460 lung; HOP-92 NSCLC; NCI-H522 lung; A549/ATCC NSCLC; 786-0 renal; COLO 205 colon; DU-145 prostate; K-562 leukemia; MALME-3M melanoma; MDA-MB-231 breast; RXF 393 renal; SF-268 CNS; SF-295 CNS; SF-539 CNS; UACC-257 melanoma; M14 melanoma.
Common to all, as to assay: NCI-60 one-dose screen, 48 h (100 = growth as untreated, 0 = no growth, -100 = all killed)
What all share (conditions): 10 µM unless noted

The panel holds about 83,000 compounds, 20% with a hit somewhere; the sample as a whole holds those more often.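 Negative percent growth values reflect cell death: -40 means 40% of the cells present at the start died, and -100 means all died.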 Unmarked numbers belong to inactive results. Activity calls are given as the source filed them. Rule for the calls: active = growth percent below 10; inactive = the rest.

`CCC(N)(C(=O)O)c1ccc(F)cc1` (stereo not given): the growth in the assay with NCI-H23 lung is 102%; in the assay on NCI-H226 lung, 106%; with NCI-H322M lung, 113%; with HOP-62 NSCLC it was 104%; in the assay on NCI-H460 lung, 106%; in the assay with HOP-92 NSCLC, 93.9%. For the same molecule, the growth was 90.2% in the assay on NCI-H522 lung; 81.5% in the assay on A549/ATCC NSCLC; 99.9% in the assay with 786-0 renal; 105% in the assay with COLO 205 colon; 108% in the assay with DU-145 prostate; 91.9% with K-562 leukemia. Also, the growth with MALME-3M melanoma was 112%; in the assay on MDA-MB-231 breast, 110%; with RXF 393 renal, 123%; in the assay on SF-268 CNS it was 102%; with SF-295 CNS it was 108%; in the assay on SF-539 CNS it was 109%. The figures for the growth with UACC-257 melanoma and with M14 melanoma were 86.2% and 103%, respectively.

For `COc1cc(NC(=O)C#Cc2ccccc2)c(OC)cc1Cl`, the growth in the assay with NCI-H23 lung is 57.8%; with NCI-H226 lung it was 64.7%; in the assay on NCI-H322M lung it was 93.2%; with HOP-62 NSCLC, 77.6%; in the assay with NCI-H460 lung, 17.8%; with HOP-92 NSCLC, 78.5%. Besides, the growth in the assay on NCI-H522 lung was 39.2%; in the assay with A549/ATCC NSCLC, 59.5%; in the assay on 786-0 renal, 35.1%; with COLO 205 colon, 64.6%; with DU-145 prostate it was 83.6%; in the assay with K-562 leukemia it was 20.6%. Besides, the growth is 61.4% in the assay with MALME-3M melanoma; 26.6% with MDA-MB-231 breast; 83.5% with RXF 393 renal; 39.8% in the assay on SF-268 CNS; 75.1% in the assay with SF-295 CNS; 66.6% with SF-539 CNS. Also, the growth with UACC-257 melanoma was 89.2%; in the assay on M14 melanoma, 49.8%.

Take `CCCCCCCCCCCC(=O)OCCNC(=O)C[n+]1ccccc1`: the growth in the assay with NCI-H23 lung is 107%; in the assay on NCI-H226 lung, 98.7%; with NCI-H322M lung, 99.4%; in the assay on HOP-62 NSCLC, 102%; with NCI-H460 lung, 120%; in the assay with HOP-92 NSCLC, 68.7%. Further, the growth in the assay with NCI-H522 lung is 102%; in the assay on A549/ATCC NSCLC, 104%; in the assay on 786-0 renal it was 112%; with COLO 205 colon, 105%; with DU-145 prostate, 131%; in the assay with K-562 leukemia it was 117%. The growth with MALME-3M melanoma was 96.3%; in the assay on MDA-MB-231 breast it was 99.6%; with RXF 393 renal, 110%; in the assay on SF-268 CNS it was 104%; in the assay with SF-295 CNS, 78.7%; in the assay with SF-539 CNS, 105%. For the same molecule, the growth in the assay on UACC-257 melanoma was 106%; in the assay on M14 melanoma, 102%.

On to `COc1cc(/C=C\c2cc(/C=C\c3ccc(O)c(OC)c3)n(C(=O)CNc3ccccc3OC)n2)ccc1O`, for which the growth in the assay with NCI-H23 lung is 69.7%; in the assay on NCI-H226 lung it was 86%; in the assay on NCI-H322M lung, 90.5%; in the assay on HOP-62 NSCLC it was 86.4%; with NCI-H460 lung, 81.6%; with HOP-92 NSCLC, 81.8%. For the same molecule, the growth in the assay on NCI-H522 lung was 21.9%; with A549/ATCC NSCLC, 83.7%; with 786-0 renal it was 97.4%; with COLO 205 colon it was 107%; in the assay on DU-145 prostate it was 95.3%; in the assay with K-562 leukemia, 19.4%. The growth was 47.9% in the assay with MALME-3M melanoma; 87% in the assay on MDA-MB-231 breast; 90.2% in the assay on RXF 393 renal; 58.9% with SF-268 CNS; 85.1% in the assay on SF-295 CNS; 42% in the assay on SF-539 CNS. In addition, the figures for the growth in the assay on UACC-257 melanoma and in the assay with M14 melanoma were 85.5% and 35.4%, respectively.

Turning to `C#CC(=O)/C=C/CCCCCCC#CC(=O)CCC(=O)C#CCCCCCC/C=C/C(=O)C#C`, the growth with NCI-H23 lung was 15%; with NCI-H226 lung, 122%; in the assay on NCI-H322M lung, 93.5%; in the assay with HOP-62 NSCLC it was 61.2%; in the assay with NCI-H460 lung, 80%; in the assay with HOP-92 NSCLC, -42.3% (active). Moreover, the growth was -78.6% (active) in the assay with NCI-H522 lung; 87.8% with A549/ATCC NSCLC; -46.9% (active) in the assay with 786-0 renal; -0.795% (active) with COLO 205 colon; 35.3% in the assay on DU-145 prostate; 0.258% (active) in the assay with K-562 leukemia. Further, the growth was -68.3% (active) with MALME-3M melanoma; -6.98% (active) with MDA-MB-231 breast; -36.7% (active) with RXF 393 renal; 22.5% in the assay on SF-268 CNS; 71.7% in the assay on SF-295 CNS; -34.5% (active) with SF-539 CNS. The figures for the growth with UACC-257 melanoma and in the assay with M14 melanoma were 62.9% and -19.2% (active), respectively.

Turning to `CCC(CC(C)C)Nc1ccc(NC(CC)CC(C)C)cc1` (stereo not given), the growth was 77.7% in the assay with NCI-H23 lung; 76.5% in the assay on NCI-H226 lung; 107% in the assay on NCI-H322M lung; 105% in the assay on HOP-62 NSCLC; 94.5% in the assay with NCI-H460 lung; -13.1% (active) with HOP-92 NSCLC. In addition, the growth in the assay on NCI-H522 lung was 14.6%; in the assay with A549/ATCC NSCLC, 89.2%; in the assay on 786-0 renal, 93.1%; in the assay on COLO 205 colon it was 76.9%; in the assay with DU-145 prostate, 103%; in the assay with K-562 leukemia, -4.28% (active). Further, the growth in the assay with MALME-3M melanoma is 97.7%; in the assay on MDA-MB-231 breast, 93.1%; in the assay with RXF 393 renal it was 96.5%; in the assay with SF-268 CNS it was 72.2%; in the assay with SF-295 CNS it was 95.3%; with SF-539 CNS, 107%. Besides, the growth was 92.4% in the assay with UACC-257 melanoma and 99.4% with M14 melanoma.

With `NS(=O)(=O)c1ccc(CCN2C(=O)/C(=C\c3ccc(Cl)cc3)C=C2c2ccc(Oc3ccccc3)cc2)cc1`, the growth in the assay with NCI-H23 lung is 84%; in the assay with NCI-H226 lung, 72.7%; in the assay on NCI-H322M lung, 79.2%; in the assay on HOP-62 NSCLC, 95.9%; in the assay on NCI-H460 lung, 69%; in the assay with HOP-92 NSCLC it was 84.7%. The growth was 56.1% with NCI-H522 lung; 51.8% with A549/ATCC NSCLC; 91.1% in the assay on 786-0 renal; 80% in the assay on COLO 205 colon; 89.4% in the assay on DU-145 prostate; 47.8% in the assay on K-562 leukemia. The growth was 82% with MALME-3M melanoma; 72.9% with MDA-MB-231 breast; 70.3% in the assay with RXF 393 renal; 82.7% in the assay with SF-268 CNS; 77.3% in the assay on SF-295 CNS; 97.7% with SF-539 CNS. The results for the growth in the assay on UACC-257 melanoma and in the assay with M14 melanoma were 92.4% and 73.7%, respectively.

As for `CCC1S/C(=N\N=C(/C)c2cccs2)N(c2ccccc2)C1=O` (stereo not given), the growth is 101% with NCI-H23 lung; 136% with NCI-H226 lung; 109% in the assay with NCI-H322M lung; 65.4% with HOP-62 NSCLC; 112% with NCI-H460 lung; 85.1% with HOP-92 NSCLC. In addition, the growth in the assay with NCI-H522 lung was 82.2%; in the assay with A549/ATCC NSCLC it was 89.5%; in the assay with 786-0 renal, 86.2%; with COLO 205 colon, 114%; in the assay with DU-145 prostate, 123%; with K-562 leukemia, 110%. The growth is 181% in the assay with MALME-3M melanoma; 97.7% with MDA-MB-231 breast; 97.3% with RXF 393 renal; 89.3% with SF-268 CNS; 123% in the assay with SF-295 CNS; 124% in the assay on SF-539 CNS. Further, the growth was 97.5% with UACC-257 melanoma and 141% in the assay on M14 melanoma.
